High-throughput results deposited in PubChem by National Center for Advancing Translational Sciences (NCATS).
Hits are enriched below; roughly 18% of the tested compounds scored in any of these assays.
Gal4-VP16 FLuc – inhibits Gal4-VP16 luciferase reporter, ROR gamma counter-screen. Drosophila S2 Gal4-VP16 UAS-luciferase, luminescence, 20 h. Potency, µM (series often up to 53.6 µM), for the others: top-dose activity, negative = inhibition, actives largely listed as inhibitors. 310,000 compounds, 3.5% hits;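 note: Gal4-VP16 expression switched on by copper sulfate through the metallothionein promoter; potency is the fitted concentration of half-maximal effect; nearly all actives have a fitted effect of over 50% in size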
IL1B secr inh – blocks inflammasome-driven IL-1 beta release | THP-1 LPS/ATP IL-1B secretion, AlphaLISA, 16 h; stronger effect = lower value | activity change, % at 57.5 µM | 360,000 compounds, 4.7% hits; in the data active = activity change below about -50%; inconclusive = mostly about -30% to -49%
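THP-1 cells pretreated 1 hr with compounds (up to 57.5 uM final), then stimulated with LPS (250 ng/mL final) plus ATP (1.25 mM final); secreted IL-1B measured by AlphaLISA after 16 hr, decreased signal indicating inhibition.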
RORg inh – ROR gamma (mouse) transcription inhibition | Drosophila S2 Gal4-RORgamma UAS-luciferase reporter, 20 h | Potency, µM (highest dose often 53.6 µM), without a hit: top-dose activity change, negative = inhibition, actives largely listed as inhibitors | 310,000 compounds, 5.4% hits | AID 2551; note: potency is the fitted concentration of half-maximal effect; nearly all actives have a fitted effect of over 60% in size
Target sequence (P51450 whole entry, looked up, the tested form may be a part): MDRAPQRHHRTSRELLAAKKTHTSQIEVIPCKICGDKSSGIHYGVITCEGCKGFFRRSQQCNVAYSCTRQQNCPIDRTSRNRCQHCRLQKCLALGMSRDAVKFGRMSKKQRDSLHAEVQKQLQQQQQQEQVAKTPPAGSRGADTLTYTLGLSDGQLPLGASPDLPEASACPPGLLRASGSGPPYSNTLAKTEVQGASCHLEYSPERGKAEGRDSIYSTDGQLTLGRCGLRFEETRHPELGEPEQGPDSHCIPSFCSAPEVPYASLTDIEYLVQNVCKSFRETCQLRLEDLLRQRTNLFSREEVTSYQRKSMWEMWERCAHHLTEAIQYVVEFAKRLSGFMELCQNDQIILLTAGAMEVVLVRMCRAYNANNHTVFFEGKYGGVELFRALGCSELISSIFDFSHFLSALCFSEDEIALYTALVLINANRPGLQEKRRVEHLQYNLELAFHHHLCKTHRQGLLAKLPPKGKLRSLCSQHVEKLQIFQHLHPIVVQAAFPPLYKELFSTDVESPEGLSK
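A Gal4/UAS one-hybrid system in insect cells: metallothionein-promoter Gal4–ROR gamma fusion plus Photinus luciferase reporter. Copper sulfate 700 uM final, 20 hr ambient incubation, luminescent detection after 10 min with reagent.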
DT40 TDP1 no CPT – qHTS for Inhibitors of human tyrosyl-DNA phosphodiesterase 1 (TDP1): qHTS in cells in absence of CPT | DT40 Tdp1-/- hTDP1 cells, no CPT, ATP luminescence, 48 h | Potency, µM (highest dose often 46.2 µM), inactives show top-dose activity change, negative = growth inhibition, usual class: inhibitors | 420,000 compounds, 15% hits | AID 686978, 2013; note: potency is the fitted concentration of half-maximal effect; nearly all actives have a fitted effect of over 55% in size
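Chicken DT40 Tdp1-/- cells stably complemented with human TDP1 were seeded at 400 cells/well with DMSO in place of 20 nM camptothecin. After compound pinning, cells grew at least 48 hr at 37 °C; viability read by CellTiter-Glo luminescence.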
DT40 TDP1 CPT – DT40-hTDP1 cell growth loss with CPT. Potency, µM (top dose mostly 46.2 µM), for inactives: at the highest dose activity change, negative = growth inhibition, usual class: inhibitors. 420,000 compounds, 12% hits. chicken DT40 Tdp1-/-;hTDP1 cells + 20 nM CPT, ATP luminescence, 48 h. AID 686979; note: potency is the fitted concentration of half-maximal effect; nearly all actives have a fitted effect of over 55% in size
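Chicken DT40 Tdp1-/- cells stably complemented with human TDP1 were seeded at 400 cells/well in medium containing 20 nM camptothecin, exposed to pin-transferred compounds, and grown at 37 °C for at least 48 hr. Viability was read as ATP luminescence.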
LDHA inh – LDHA (human) enzyme inhibition; 480,000 compounds, 0.15% hits; activity change, % (values are at about 110 or 230 µM); purified LDHA, NADH/diaphorase-resazurin fluorescence; stronger effect = lower value; AID 1347041; in the data active = activity change below about -30%; inconclusive = mostly about -25% to -30%;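 note: plate controls were DMSO wells for no effect and wells without enzyme for full effect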
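Resorufin fluorescence (ex540/em590), read at 0 and 20 min after diaphorase/resazurin addition, reports the NADH left after a 5 min room-temperature reaction of 2 nM human LDH5 with 0.06 mM NADH and 0.2 mM pyruvate.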
The depositor's hits bear a star; ? = inconclusive; nt = no result shown. Unless noted, calls come from the whole dose curve; as a rule, active = well fitted curve in the direction sought with a large enough effect; inconclusive = small, poorly fitted or top-dose-only effect, or another doubt; inactive = no such curve, though single readings can be large; an effect the other way counts as inactive or inconclusive. Unless noted, % is set by controls: 0 for no effect and ±100 for the full control effect.

SMILES	Gal4-VP16 FLuc	IL1B secr inh	RORg inh	DT40 TDP1 no CPT	DT40 TDP1 CPT	LDHA inh
CCCNC(=O)C1(C)CCN(C(=O)Cc2ccc3ccccc3c2)C1 (stereo unspecified)	nt	0	nt	?	?	0
CC(=O)/C(C#N)=C1\NC(=O)C(Cc2ccc(F)cc2)S1 (stereo unspecified)	-1%	21	31%	1.3µM*	?	-10
CCC(=O)N1CCc2cc(S(=O)(=O)NCCC(=O)NC3CCCCCC3)ccc21	9%	3	-1%	-26%	?	-2
N=C1S/C(=C\c2ccc(O)cc2)C(=O)N1c1ccc(F)cc1	2.8µM*	60	2.5µM*	?	-16%	-14
CCCOc1nc2ccccc2nc1N1CCC(C(=O)NCc2ccccc2C)CC1	nt	nt	nt	nt	nt	-13
COc1ccc(-c2csc(NC(=O)CN3C(=O)C4CC=CCC4C3=O)n2)cc1OC (stereo unspecified)	nt	0	nt	8.2µM*	?	-3
CCOc1ccccc1NC(=O)c1cc(SC)ccc1Cl	1%	47	-9%	18µM*	?	-2
Cc1cc(C)n(-c2ccc(C(=O)C(C#N)c3nc4ccccc4n3C)cc2)n1 (stereo unspecified)	8.9µM*	-12	3.2µM*	?	?	3
O=C(Nc1nc(-c2ccc(S(=O)(=O)N3CCCC3)cc2)cs1)C1COc2ccccc2O1 (stereo unspecified)	1%	-29	13%	7.3µM*	9.2µM*	-4
Cc1nc2ccccc2c(C(=O)O)c1C	nt	nt	nt	nt	nt	-2
COc1ccccc1OCC(=O)Nc1cc(S(=O)(=O)N2CCCCC2)ccc1N1CCCCC1	-13%	-1	?	23µM*	23µM*	5
O=C(CCC1CCCN(C(=O)c2ccc3c(c2)OCCO3)C1)NCc1ccccc1F (stereo unspecified)	?	40	42%	-1%	-27%	-1
O=C(Nc1nnc(-c2ccc(F)cc2)o1)c1ccc(S(=O)(=O)N2CCOCC2)cc1	0.71µM*	64	0.63µM*	2.9µM*	3.3µM*	3
CC1(C(=O)Nc2ccc3[nH]ncc3c2)CCN1C(=O)C/C=C/c1ccccc1 (stereo unspecified)	nt	-25	nt	18µM*	?	-3
Cc1nc(SC(C)C(=O)NCCC2=CCCCC2)nc(C)c1C (stereo unspecified)	nt	nt	nt	nt	nt	0
Cc1ccc(OCC(=O)c2cc(C)n(C)c2C)c([N+](=O)[O-])n1	0%	14	11%	-15%	-9%	10
COc1cccc(C2C(C#N)=C(N)Oc3nc[nH]c(=O)c32)c1 (stereo unspecified)	nt	nt	nt	nt	nt	9
COc1cc(NC(=O)C2CCCN2C(=O)C2CCC(C)CC2)cc(OC)c1OC (stereo unspecified)	?	33	-25%	?	?	3
CC(C)C(NC(=O)c1ccccc1F)C(=O)NCc1cnn(-c2ccccc2)c1 (stereo unspecified)	nt	nt	nt	nt	nt	3
Cc1ccc(C(=O)C2CC2)cc1	nt	nt	nt	nt	nt	2
Cc1ccc(NC(=S)NNC(=O)C(c2ccccc2)c2ccccc2)c(C)c1	nt	nt	nt	nt	nt	0
COc1ccc(CNC(=O)C(=O)Nc2ccc(C)cc2C)cc1	nt	nt	nt	nt	nt	-31*
CCOC(=O)CNC(=O)CSc1ccc(-c2nc3ccccc3[nH]2)cn1	13%	?	?	?	-19%	-12
Cc1ccc(NS(=O)(=O)c2cccc(Cl)c2Cl)cc1S(=O)(=O)N(C)C	nt	nt	nt	nt	nt	1
O=C(CCc1ccsc1)NC1CCCC1	nt	nt	nt	nt	nt	-1
SMILES	Gal4-VP16 FLuc	IL1B secr inh	RORg inh	DT40 TDP1 no CPT	DT40 TDP1 CPT	LDHA inh
C[N+]1(CC(=O)OCCCC2CCCCC2)CCCC1	0%	26	-5%	21µM*	-28%	-5
COc1cc(/C=C/C(=O)OCC(=O)NCc2ccc(F)cc2)ccc1O	nt	67	nt	2.3µM*	2.6µM*	-7
Cc1ccc(-c2cc([C@H]3[C@H]4C=CC[C@@H](C)[C@@H]4C(=O)N3Cc3ccccc3)ccc2F)cc1	10%	15	5%	21µM*	?	0
CCN1CCN(CCCNC(=O)C2CCN(c3nnc(-n4c(C)ccc4C)s3)CC2)CC1	0%	-19	3%	?	-26%	0
Cn1c(SCC(=O)c2ccccc2)nnc1C1COc2ccccc2O1 (stereo unspecified)	11%	43	11%	?	-20%	-1
Cc1oc(-c2ccc(Cl)cc2)nc1CN1CCCC(C(=O)NCCc2ccccc2)C1 (stereo unspecified)	nt	nt	nt	5.8µM*	8.2µM*	2
Cn1c(=O)n(CC(=O)NCc2nnc3n2CCCCC3)c2ccccc21	nt	nt	nt	nt	nt	0
CCOc1ccc(N(CC(=O)Nc2cccc(F)c2)S(=O)(=O)c2c(C)noc2C)cc1	-20%	-1	-6%	21µM*	?	-10
CCCC(=O)N(c1ccc2oc(=O)sc2c1)S(=O)(=O)c1ccccc1	?	-5	?	21µM*	?	-2
Cc1cc2nc(CSc3ccc(NC(=O)C(C)(C)C)cc3)c(=O)[nH]c2cc1C	nt	nt	nt	nt	nt	9
COC(C(=O)N/N=C(\C)CC(=O)Nc1ccc(Cl)cc1C)c1ccccc1 (stereo unspecified)	-6%	-6	-5%	-21%	13%	-2
CCOC(=O)c1cccc(NC(=O)CN(c2ccc(OC)cc2)S(=O)(=O)c2c(C)noc2C)c1	-4%	-14	41%	?	-11%	-1
O=C(c1ccccc1)N1CCN(CC(O)COC2CCCCC2)CC1 (stereo unspecified)	-6%	13	-1%	-7%	2%	2
c1ccc(-c2csc3ncnc(Sc4nnnn4-c4ccccc4)c23)cc1	nt	nt	nt	10µM*	?	3
O=C(NCc1cccs1)c1ccccc1-c1ccccc1	nt	nt	nt	nt	nt	6
Cc1ccccc1NC(=O)/C(C#N)=C\c1cc(C)n(-c2ccc(C(=O)O)cc2)c1C	1%	-56*	42%	-11%	-5%	-1
O=C(NC(=S)Nc1cccnc1)c1cccs1	-7%	-1	10µM*	-5%	-12%	-1
CN(C)CCCNC(=O)COc1ccc(-c2nn(C)c(=O)c3ccccc23)cc1	nt	nt	nt	nt	nt	-3
COC(=O)Cc1ccc(NC(=S)NNC(=O)c2ccccc2Br)cc1	18µM*	-19	1.6µM*	-20%	-10%	-6
